In PubChem BioAssay (NCI):
This is part of a sample that, as a whole, favours compounds with a hit. Of some 79,000 tested, about 15% had one in any assay. No stated cut-off is given here; in the data, active means growth inhibition above about 70%; inactive means the rest.

How the values were obtained:
[1] = NCI Yeast Anticancer Drug Screen. Data for the rad50 strain (AID 155);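 further: 0% = growth of vehicle-only cultures of the same strain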; conditions: S. cerevisiae rad50 strain growth inhibition; at 50.0 µM; active compounds read high
In short: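 Genetically altered yeast (DNA repair pathway); compound treatment; growth inhibition vs vehicle ctrl.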

[2] = NCI Yeast Anticancer Drug Screen. Data for the mec2-1 strain (AID 157); conditions: S. cerevisiae mec2-1 strain, at 50.0 µM, active compounds read high
In short: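 Readout is yeast growth inhibition, normalised to vehicle-treated controls, in the mec2-1 strain exposed to compound.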

[3] = NCI Yeast Anticancer Drug Screen. Data for the sgs1 mgt1 strain (AID 161);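 further: 0% = growth of cultures given vehicle only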; conditions: S. cerevisiae sgs1 mgt1 strain, at 50.0 µM, active compounds read high
In short: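 Percent growth inhibition was derived by comparing compound-exposed mutant yeast with vehicle-exposed cultures. The strain carries alterations in DNA damage repair.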

[4] = NCI Yeast Anticancer Drug Screen. Data for the cln2 rad14 strain (AID 165);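 further: 0% = growth equal to vehicle treated cultures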; conditions: S. cerevisiae cln2 rad14 strain, at 50.0 µM, active compounds read high
In short: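 Relative to vehicle controls, growth inhibition of compound-treated cln2 rad14 yeast was recorded.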

[5] = NCI Yeast Anticancer Drug Screen. Data for the bub3 strain (AID 167); conditions: S. cerevisiae bub3 mutant strain, at 50.0 µM, active compounds read high
In short: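 Yeast carrying a defined mutation is treated with each compound, and growth is compared with that of vehicle-exposed cells to give inhibition.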

[6] = NCI Yeast Anticancer Drug Screen. Data for the mlh1 rad18 strain (AID 175); conditions: S. cerevisiae mlh1 rad18 strain growth inhibition; at 50.0 µM; active compounds read high
In short: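 Test agents were incubated with a yeast strain of defined genotype (DNA damage repair defect). Inhibition of growth was derived by comparison with vehicle-exposed cultures.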

Measured: growth inhibition

CC1=CC(=Nc2ccc(N(C)C)cc2)C(C)=CC1=O
inactive: [1] -11.1% | [2] -28.3% | [3] -2.4% | [4] -30.6% | [5] 5.4% | [6] -4.35%

O=C(Cl)C=Cc1ccc([N+](=O)[O-])cc1 (mixture of isomers)
inactive: [1] 4.7% | [2] 6.7% | [3] -0.25% | [4] -6.65% | [5] 2.15% | [6] 1.95%

CC(=O)N(C)Cc1c(O)ccc2ccccc12
inactive: [1] -7.25% | [2] -21.2% | [3] -9.9% | [4] -9.4% | [5] -2.25% | [6] 12.7%

CC(C)(C)c1cc(/C=N/NC(=S)Nc2ccccc2)cc(C(C)(C)C)c1O
inactive: [1] 25.9% | [2] 8.35% | [3] 41% | [4] -26.3% | [5] -7.15% | [6] 41.5%

Clc1ccccc1-c1c2ccccc2cc2ccc3ccccc3c12
inactive: [1] -6.75% | [2] -11.6% | [3] -3.85% | [4] -39.5% | [5] 18.9% | [6] -12.4%

Nc1nc2[nH]c(=O)c(C(=O)O)nc2c(=O)[nH]1
inactive: [1] 8.35% | [2] -6.15% | [3] -5.05% | [4] -16.6% | [5] 10.4% | [6] -11.6%

Cc1ccc(NC(=O)c2cc3cc(N=Nc4ccc(Br)cc4)ccc3oc2=O)cc1
inactive: [1] 16% | [2] 28.1% | [3] 12.4% | [4] 23.1% | [5] 3.05% | [6] 15.8%

CC(=O)N(C)c1ccc(NC(=O)Cc2ccccc2)cc1
inactive: [1] 12.7% | [2] 22.7% | [3] 23.6% | [4] 9.95% | [5] 35.5% | [6] -2.35%

CCOc1ccccc1N1C(=O)C(=O)C(c2nc3ccccc3o2)C(=O)C1=O
inactive: [1] -8.75% | [2] 4.3% | [3] -8.4% | [4] -15.9% | [5] 2.55% | [6] -3.2%

COc1ccc(/C=C/C2=CC(=O)CC(/C=C/c3ccc(OC)c(OC)c3)C2)cc1OC (stereo not given)
inactive: [1] 45% | [2] 46.5% | [3] 28.9% | [4] 49.6% | [5] 58.6% | [6] 43.9%

c1ccc([P+](CCNCCNCC[P+](c2ccccc2)(c2ccccc2)c2ccccc2)(c2ccccc2)c2ccccc2)cc1
inactive: [1] 6.3% | [2] 9.25% | [3] -13.8% | [4] 5.65% | [5] -5.2% | [6] -0.6%

Cc1c(C(=O)Nc2ccc(Cl)c(C(F)(F)F)c2)oc2cc(O)ccc2/c1=N\NC(N)=S
inactive: [1] -12.3% | [2] -14.4% | [3] -23.6% | [4] -7.85% | [5] -7.35% | [6] -17.4%

CC(C)Cn1cnc2c(Sc3c([N+](=O)[O-])ncn3C)nc(N)nc21
inactive: [1] 7.95% | [2] -14.1% | [3] -13.2% | [4] -1.4% | [5] 2.1% | [6] 7.15%

COc1ccc(C2OCC3(O)C(c4ccc(OC)c(OC)c4)OCC23)cc1OC (stereo not given)
inactive: [1] -0.85% | [2] -3.15% | [3] -1.35% | [4] 19.4% | [5] -9.8% | [6] 6.85%

c1ccc(-c2cc(-c3cc(-c4ccccc4)n(-c4ccccc4)n3)nn2-c2ccccc2)cc1
inactive: [1] -2.9% | [2] -13.2% | [3] -19.3% | [4] -2.55% | [5] -14% | [6] -38.3%

O=C(NCCN1CCCC1)NC1CCCCC1
inactive: [1] -2.25% | [2] 2.35% | [3] 3.85% | [4] -69.5% | [5] 8.2% | [6] 14.8%

O=[N+]([O-])c1ccc2[nH]ncc2c1
inactive: [1] 19.2% | [2] -8.05% | [3] 0.35% | [4] -3.15% | [5] 8.45% | [6] 13.7%

CN(C)C(=O)CCOc1cccc2ccccc12
inactive: [1] 16.6% | [2] -3.1% | [3] -16% | [4] -69.5% | [5] -20.8% | [6] 1%

C/C(=N/NC(=O)C(N)=O)C(CC(C(=O)Nc1ccccc1C)/C(C)=N\NC(=O)C(N)=O)C(=O)Nc1ccccc1C (stereo not given)
inactive: [1] 0.75% | [2] -0.6% | [3] -8.1% | [4] -12.2% | [5] 8.05% | [6] -12.6%

CC1(C)OC2COC3OC(C)(C)OC3(CO)C2O1 (stereo not given)
inactive: [1] -1.7% | [2] -17.8% | [3] -6.1% | [4] -4.9% | [5] 20.5% | [6] 5.15%

CC(=O)Nc1cc(C(C)=O)ccc1C(C)=O
inactive: [1] -5.8% | [2] -6.2% | [3] 6% | [4] 2.35% | [5] -0.5% | [6] 12.7%

O=C(C=C1CCCCC1)c1ccccc1
inactive: [1] 12.9% | [2] -6.35% | [3] 7.45% | [4] -6.2% | [5] 2.9% | [6] 5.25%

CC[N+](CC)=c1ccc2nc3c(cc(Nc4ccccc4)c4ccccc43)oc-2c1.[Cl][Zn][Cl]
inactive: [1] 18.4% | [2] 1.4% | [3] 22.2% | [4] 20.9% | [5] -0.55% | [6] 15.4%

COc1cc(NS(=O)(=O)c2ccc(N)cc2)c2ncccc2c1
inactive: [1] 1.2% | [2] 22.8% | [3] 8.8% | [4] -17.1% | [5] 4.5% | [6] 2.95%

O=C(NCCS(=O)(=O)N1C(=O)C2CCCN2C(=O)[C@@H]1Cc1ccccc1)OCc1ccccc1 (stereo not given in full)
inactive: [1] -4.35% | [2] -0.55% | [3] -4.35% | [4] 19.4% | [5] 5.8% | [6] 26.1%

CC(=O)Oc1cc(C)ccc1C
inactive: [1] -2.7% | [2] -0.5% | [3] -18.2% | [4] -55.5% | [5] -21.8% | [6] -0.35%

C(=C/c1ccccc1)/C=N/N1CCN(/N=C/C=C/c2ccccc2)CC1
inactive: [1] -1.4% | [2] 20.6% | [3] 14.8% | [4] -7.1% | [5] 18.5% | [6] -7.05%

CC1C(C)C1(c1ccccc1)C(C)(C)O (stereo not given)
inactive: [1] 8.55% | [2] 1.1% | [3] 1.3% | [4] 16.9% | [5] -24.1% | [6] -3.45%

COc1cc(/C=C/C(C)=O)ccc1OP(=O)(O)O
inactive: [1] -22.4% | [2] -24.4% | [3] -29.8% | [4] 0.1% | [5] -32.1% | [6] 7.65%

COCCCNC(=O)C1C(=O)N(CCCOC)C(=O)/C1=N\N (stereo not given)
inactive: [1] 5.15% | [2] 21.1% | [3] 12.1% | [4] -9.3% | [5] -2.25% | [6] 17.1%

C[C@]12CC[C@@H]3c4cc(OCC(F)(F)F)c(O)cc4/C(=N/O)C[C@H]3[C@@H]1CC[C@@H]2O
inactive: [1] -0.75% | [2] -4.55% | [3] 4.65% | [4] 17.6% | [5] 12.8% | [6] 13.2%

Clc1ccccc1-n1cccc1/C=N\N=C/c1cccn1-c1ccccc1Cl
inactive: [1] 0.15% | [2] 1.7% | [3] -6.1% | [4] -53.7% | [5] -1.8% | [6] -8%

CCCCCCCCCCCCCCCCCC1=Nc2cc(C)c(C)cc2NC(=O)C1
inactive: [1] -21.7% | [2] -31.6% | [3] -30.1% | [4] 7.35% | [5] -12.8% | [6] -8.1%

CS(=O)(=O)c1ccc(/C=C2/C=Cc3ccccc32)cc1
inactive: [1] 19.1% | [2] 13.2% | [3] 6.35% | [4] 15.4% | [5] 30.2% | [6] 14.7%

N#CC1=C(Nc2ccccc2)CCC1
inactive: [1] 5% | [2] -11.6% | [3] -0.8% | [4] -38.8% | [5] 2.25% | [6] -5.4%

NC(Cc1ccc(CP(=O)(O)O)cc1)C(=O)O (stereo not given)
inactive: [1] -44.8% | [2] -61.3% | [3] -55.1% | [4] -20% | [5] -27.5% | [6] -70.3%

CN(C)NC(=S)Nc1ccccc1
inactive: [1] -5.05% | [2] -0.65% | [3] -11.8% | [4] -36% | [5] -1.7% | [6] -6.15%

COc1ccc(CNc2nc3ccc(C(F)(F)F)cc3nc2-c2ccccc2)cc1OC
inactive: [1] -33.8% | [2] 3.7% | [3] 17.6% | [4] 6.45% | [5] 1.05% | [6] -11.9%

COc1ccc(C(C#N)CC(=O)c2ccccc2)cc1 (stereo not given)
inactive: [1] 6.4% | [2] 10.9% | [3] 0.95% | [4] 4.45% | [5] -2.6% | [6] -8.35%

CCCCCc1ccc2oc(=O)c3ccc(C)cc3c2c1O
inactive: [1] -9.7% | [2] 8.7% | [3] 16.2% | [4] -16.8% | [5] -25.3% | [6] -5.6%
